Screening results as filed in PubChem BioAssay.
HEK293 tox: cytotoxicity counter-screen for GLP-1 receptor inverse agonists. HEK293 cAMP-luciferase reporter cells, luminescence, 24 h. actives 0.13% (n = 410,000). Potency, µM (doses to about 38.3 µM), for the others: top-dose activity change, negative = inhibition, most hits filed as inhibitors;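 also: loss of luciferase light is scored as toxicity; potency is read from the fitted curve at half-maximal effect; % is scaled to controls: 0 for no effect and ±100 for the full control effect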
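1536-well qHTS counterscreen of the MLSMR; 200 cells/uL, 12 h pre-incubation, 23 nL cpd, 24 h at 37 deg C 5% CO2, luciferase detection reagent, 12 min RT, luminescence. Inhibition = undesired.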
TRHR ag: agonists of human TRH receptor | P34981 | TRHR cells, calcium flux fluo-8, FDSS agonist mode | activation, % at 2 µM | actives 0.18% (n = 360,000) | AID 493084; in the data active = activation above about 30%; also: 0% is about no effect
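Agonist-mode FDSS calcium read (Ex 480/Em 530, 1 s cycles) in 1536-well TRHR cells with fluo-8 dye, after 10-cycle baseline and 23 nL compound addition; TRH at EC20 (10 nM final) added afterwards for the enhancer phase.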
TRHR enhancer: allosteric enhancers of human TRH receptor; TRHR cells, fluo-8 calcium fluorescence, EC20 TRH enhancement; enhancement, % at 2 µM; actives 0.66% (n = 360,000); P34981; in the data active = enhancement above about 30%; also: 0% is about no effect
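TRHR-expressing cells loaded with fluo-8 calcium dye were read kinetically (ex 480/em 530) during compound addition, then stimulated with an EC20 of TRH (10 nM final). Enhancement of the Gq-mediated intracellular calcium response was scored.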
GLP1R ag: GLP-1 receptor (human) agonism; P43220; HEK293 GLP-1R CRE-luciferase, luminescence, 4-6 h; cells express a hypersensitive GLP-1R form; Potency, µM (doses to about 45.6 µM), for inactives: at the highest dose activation, most hits filed as activators; actives 0.007% (n = 380,000); also: potency is read from the fitted curve at half-maximal effect; % of control where 0% means no effect
Target sequence (P43220 whole entry, looked up): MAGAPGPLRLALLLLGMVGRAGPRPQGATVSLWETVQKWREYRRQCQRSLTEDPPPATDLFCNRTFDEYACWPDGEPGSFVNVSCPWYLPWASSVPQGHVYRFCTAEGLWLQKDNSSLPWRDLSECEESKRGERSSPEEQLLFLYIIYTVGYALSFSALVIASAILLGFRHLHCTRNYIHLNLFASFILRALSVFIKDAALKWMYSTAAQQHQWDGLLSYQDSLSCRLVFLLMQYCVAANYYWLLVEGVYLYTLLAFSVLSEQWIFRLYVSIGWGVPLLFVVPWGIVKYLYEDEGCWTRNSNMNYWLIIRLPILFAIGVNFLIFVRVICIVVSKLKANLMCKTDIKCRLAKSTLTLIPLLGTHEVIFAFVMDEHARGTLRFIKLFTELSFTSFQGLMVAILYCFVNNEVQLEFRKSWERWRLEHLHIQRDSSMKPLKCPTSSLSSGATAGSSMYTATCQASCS
PTHR1 ag: agonists of human PTHR1 parathyroid hormone receptor; Q03431; AID 743266; Potency, µM (top dose mostly 115 µM), inactives show top-dose activation, actives largely listed as activators; HEK293 GP2 PTHR1 cells, GloSensor cAMP luminescence, 1 h; actives 0.075% (n = 410,000); also: potency is read from the fitted curve at half-maximal effect; nearly all actives have a fitted effect of over 55% in size
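HEK-293-derived GP2 cells expressing PTHR1 and a GloSensor cAMP reporter, 3,000/well, plated overnight, given luciferin plus IBMX (each 0.5 mM as added) for 1 h at 37 °C, then compound for 1 h at 37 °C. Luminescence was read after 15 min at room temperature.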
GLP-1R inv ag: acts as inverse agonist at human GLP-1 receptor; actives 1.6% (n = 410,000); Potency, µM (doses to about 38.3 µM), for the others: at the top dose activity change, negative = inhibition, most hits filed as inhibitors; HEK293 GLP-1R CRE-luciferase, luminescence, 24 h; GLP-1R form is constitutively active; AID 624417; also: potency is read from the fitted curve at half-maximal effect; % is scaled to controls: 0 for no effect and ±100 for the full control effect; nearly all actives have a fitted effect of over 55% in size
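Constitutively active GLP-1R drives a cAMP-responsive luciferase in stably transfected HEK293 cells; test compounds are added after overnight (12 h) attachment and left 24 hr, and signal loss in luminescence marks inhibition.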
* hit, by the source's call; i = inactive; ? = inconclusive; . = no result given; [ ] = another dose, or the depositor's remark. A selection: hits, their analogues and other compounds. The true share with any hit is near 2.4%. Unless noted, calls follow the shape of the dose curve; as a rule, active = well fitted curve in the direction sought with a large enough effect; inconclusive = small, poorly fitted or top-dose-only effect, or another doubt; inactive = no such curve, though single readings can be large; an effect the other way counts as inactive or inconclusive.

SMILES | HEK293 tox | TRHR ag | TRHR enhancer | GLP1R ag | PTHR1 ag | GLP-1R inv ag
CC(C)N1CC(C(=O)Nc2ccc(Cl)c(Cl)c2)CC1=O (configuration not stated) | -16% | 2 | -3 | 4% | 15% | ?
COCCNC(=S)N1CCN(c2nc(-c3ccccc3)cs2)CC1 | -4% | -1 | 3 | -3% | -75% | -17%
O=C(CCC(=O)Nc1ccccc1Cl)NNS(=O)(=O)c1ccc(Cl)cc1 | 3% | 0 | 2 | -3% | i | ?
CC(C)(C)c1cc(C(=O)NNC(=O)Nc2cccc(Cl)c2)n(Cc2ccccc2)n1 | -20% | 0 | -6 | 1% | -31% | 5µM*
O=C(Nc1ccc(F)cc1)Nc1ccc(S(=O)(=O)N2CCCC2)cc1 | -24% | 1 | 1 | -1% | -38% | 8.9µM*
Cc1nn(Cc2ccccc2)c(C)c1NC(=O)CCCn1nc(C)c([N+](=O)[O-])c1C | -12% | 1 | 22 | 1% | -5% | ?
CCOc1ccc(OCC(=O)c2c(O)c3ccccc3oc2=O)cc1 | -2% | 0 | -12 | -16% | i | 12%
COc1ccc(CC(=O)NC(c2ccccc2)c2ccc(C)cc2)c(OC)c1 (configuration not stated) | -18% | 0 | -3 | 20% | -7% | 8.9µM*
COc1ccc(N2C(=O)C(CN3CCCCC3)C2c2ccccc2)cc1 (configuration not stated) | -5% | 0 | -6 | 14% | 0% | ?
CCOC(=O)c1cc(-c2ccccc2)sc1NC(=O)C(C)N1C(=O)NC(C)(c2ccc(Cl)cc2)C1=O (configuration not stated) | 6% | 0 | 0 | -5% | -11%[57.5 µM] | 5.6µM*
O=C(Nc1nnc(C2CC2)o1)c1ccc(S(=O)(=O)N2CCc3ccccc3C2)cc1 | 1% | -1 | -4 | -9% | -12% | -28%
Clc1ccc(OC2CCN(Cc3nc(CC4CC4)no3)CC2)cc1 | 0% | -1 | -5 | 0% | -23% | 2µM*
CC(OC(=O)c1ccncc1)C(=O)NC1CCCC1 (configuration not stated) | -8% | 0 | 2 | -1% | -1% | 4%
CCOc1cc(/C=C2\N=C(SC(C)C(N)=O)N(c3ccc(OC(F)F)cc3)C2=O)ccc1O (configuration not stated) | -11% | 32* | 19 | -4% | -64% | ?
CCCCCCn1c(O)c(/C=C2\C=NN=C2c2ccccc2)sc1=S | 11µM* | -1 | 33* | 1% | -25% | ?
CCc1ccc(C2=NN(C(=O)OC)C(O)(C(F)(F)F)C2)cc1 (configuration not stated) | 0% | 0 | -2 | -1% | -16%[57.5 µM] | 7.9µM*
CCOc1ccc(NS(=O)(=O)c2cccc(C(=O)NCC3(N(C)C)CCCCC3)c2)cc1 | -11% | 3 | 2 | 1% | -1% | 10µM*
COC(=O)c1ccc(OC)c(CN2CCCN(Cc3ccc(F)cc3)S2(=O)=O)c1 | 2% | -1 | 2 | 20% | -6% | 10µM*
CC(O)(c1ccccc1)C(C(c1ccccc1)N1CCOCC1)N1CCOCC1 (configuration not stated) | -1% | . | . | -9% | i | 8%
Cc1ccc(NS(=O)(=O)c2ccc(-n3cccn3)cc2)c(Br)c1 | -3% | 1 | 4 | 0% | -28% | ?
CCN(CC)CCCNC(=O)c1oc2ccc(S(=O)(=O)N3CC(C)CC(C)C3)cc2c1C (configuration not stated) | ? | 0 | -7 | 12% | i | 1.4µM*
Cc1ccsc1C(=O)N(c1nc2ccccc2s1)c1c(C)cccc1C | 0% | 0 | -3 | -7% | i | 7.9µM*
O=C(O)c1cc(Cl)ccc1-c1ccc(/C=C/c2cc(C(F)(F)F)[nH]c(=O)n2)o1 | i | 73* | -2 | 0% | -10% | 11%
COc1ccc(C(=O)Cn2c(=O)c(CCC(=O)O)nn3c4ccccc4nc23)cc1OC | -4% | 0 | -5 | 3% | ? | -18%
Cc1[nH]c2ccc(F)cc2c1CCN(Cc1cccnc1)C(=S)Nc1cccc(F)c1 | -11% | 0 | -6 | 13% | -8% | 10µM*
OC(c1ccccn1)C(O)c1ccccn1 (configuration not stated) | -4% | . | . | -6% | -25% | 1%
